# Experimental data taken from PubChem BioAssay (NCI).
# About 83,000 compounds went through this panel and 20% of them were active in at least one assay; those are over-represented in the sample as a whole.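 Note: values are percent growth. 100 is the growth of untreated cells, values between 100 and 0 indicate rising inhibition; between -100 and 0 indicates cell death.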 Active and inactive are the calls of the source. How the source made its calls: active means growth percent below 10; inactive means the rest.
# Tested on: MDA-MB-468 breast
# Assay: NCI-60 one-dose screen, 48 h (100 = growth as untreated, 0 = no growth, -100 = all killed)
# Settings: 10 µM unless noted
row,SMILES,growth
1,O=C1c2cccnc2C(=O)c2nc3cc(N4CCN(C5CC5)CC4)ccc3nc21,-22% (active)
2,O=C(Nc1ccc(Cl)cc1)Oc1c(Cl)c(Cl)c(Cl)c(Cl)c1Cl,106% (inactive)
3,CC(=O)Oc1c(C)c(OC(C)=O)c2c(c1C(C)=O)OC1CC(=O)C(C(C)=O)=C(O)C21C (stereo not given),90.1% (inactive)
4,O=C(O)CNC(=O)C1(N2C(=O)c3ccccc3C2=O)CCCC1,98.1% (inactive)
5,CCOC(=O)C1=C(C)NC(=O)NC1c1c(Cl)n(CCCl)c2ccccc12 (stereo not given),97.2% (inactive)
6,Cc1ccc(C(NC(=O)c2ccccc2)c2ccc3cccnc3c2O)cc1 (stereo not given),-26.6% (active)
7,COc1ccc(-c2nn(-c3cccc(Cl)c3)cc2C2CC(c3ccccc3)=NN2C(C)=O)cc1 (stereo not given),80.9% (inactive)
8,CCN(CC)c1ccc(-c2cc(-c3cc(OC)c(OC)c(OC)c3)nc(N3CCOCC3)c2C#N)cc1,32.9% (inactive)
9,CC(C)=CCc1cc2c(cc1O)C1=C(C(=O)C3=C(NCCS3(=O)=O)C1=O)C(C=C(C)C)O2 (stereo not given),-20.7% (active)
10,Clc1ccc2[nH]cc(-c3cncn3CCc3ccc4c(c3)OCO4)c2c1,6.19% (active)
11,CCN1C(=O)N(CC)C2C1NN=c1s/c(=C3\C(=O)N(CCC(C)C)c4ccccc43)c(=O)n12 (stereo not given),27.1% (inactive)
12,COc1cc(C(c2c[nH]c3ccccc23)N2CCCC2)ccc1OCc1ccccc1 (stereo not given),53.9% (inactive)
13,CC(Sc1nc2sc3c(c2c(=O)n1-c1ccc(Cl)cc1)CCCC3)C(=O)Nc1nc(-c2ccc(Br)cc2)cs1 (stereo not given),105% (inactive)
14,C=CN(C)S(C)(=O)=O,-3.6% (active)
15,C=C(Cl)C(=NC(C)(C)C)Nc1ccccc1C,39.2% (inactive)
16,COc1ccc(NC(=O)Nc2ccc(-c3cccnc3)cc2N2CCC(CO)CC2)cc1,42.5% (inactive)
17,O=C1c2ccccc2C(=O)c2c(N=Nc3[nH]c(=S)[nH]c3O)cccc21,-4.9% (active)
18,COc1ccc2c(c1)c(-c1nc(-c3cn(C)c4ncccc34)cs1)cn2CCCN1CCCCC1,70.9% (inactive)
19,CCSc1nc(-c2ccc(F)cc2)c(C#N)c(=O)[nH]1,91.4% (inactive)
20,CC1CCN(C(=O)CCCl)c2ccccc21 (stereo not given),108% (inactive)

row,SMILES,growth
1,CCCCCCCCCCCCCCCCS(=O)(=O)Nc1cc(C(=O)NN)cc(C(=O)NN)c1,45.2% (inactive)
2,COc1ccc(Cn2cc3c(c2-c2ccccc2)CCc2cnoc2-3)cc1N,10.4% (inactive)
3,CCOCCC(=O)O,99.2% (inactive)
4,COc1ccc2nc3c(cc2c1)C(=O)CC(c1ccccc1)C3 (stereo not given),68.3% (inactive)
5,CCc1c(C)c2ccc(O)c(-c3cc(-c4ccccc4)c(C#N)c(=O)[nH]3)c2oc1=O,102% (inactive)
6,COc1cc(-c2nc3ccc(C)cc3[nH]2)ccc1OCC(=O)N=Nc1c(O)[nH]c2ccccc12,-85.9% (active)
7,CS(=O)(=O)c1ccc(-n2nc(-c3ccc(Br)cc3)c3ccccc3c2=O)cc1,100% (inactive)
8,CCN1CCN(c2ccc(Nc3ncnc4c3nnn4CCc3cc(OC)cc(OC)c3)cc2)CC1,76.1% (inactive)
9,OCC1OC(n2cnc3c(NCc4ccco4)ncnc32)C(O)C1O (stereo not given),-82.8% (active)
10,O=C(c1ccccc1)N1N=C(c2ccc(-n3ccc(C(F)(F)F)n3)c(F)c2)CC1c1ccc[nH]1 (stereo not given),108% (inactive)
11,C[C@@H]1C[C@H](N)C[C@H](c2ccncc2NC(=O)c2ccc(F)c(-c3c(F)cccc3F)n2)C1,22.3% (inactive)
12,COc1ccc(-c2cnc3c(-c4cccc5ncccc45)cnn3c2)cc1,57.1% (inactive)
13,CCC(=C(c1ccc(OCCN2CCCCCC2)cc1)c1ccc(OCCN2CCCCCC2)cc1)c1ccc(Cl)cc1,-83.3% (active)
14,O=C(NCCCl)Nc1nccnc1OCc1ccc(F)cc1,102% (inactive)
15,O=C(O)c1cccc([N+](=O)[O-])c1O,102% (inactive)
16,COc1cc(-c2c3c(cn2CCN2CCCCC2)-c2oncc2CC3)cc(OC)c1OC,94.6% (inactive)
17,N#Cc1cc2[nH]c3ccc(OC(F)(F)F)cc3c2oc1=O,95.2% (inactive)
18,CN1CCN(c2ccc(NC3=C(Cl)C(=O)c4ncccc4C3=O)cc2C(F)(F)F)CC1,-79.2% (active)
19,Nc1ccc(-n2c(=O)oc3ccc(Cl)cc3c2=O)c(Cl)c1,-6.87% (active)
20,CC(c1ccccc1)N1C(=O)CSC1=S (stereo not given),-5.47% (active)
